Consider eleven molecules from ChEMBL document CHEMBL3988442, “University of Dundee, Small-Polar-MMV Screening Library” (2021).

Common to all, as to design: scale not given: direction of the effect not stated beside the values
Test [1] addresses Protein translocase subunit SecA (Escherichia coli (strain K12)) (UniProt P10408). Kind of test: Assay to Identify E. coli SecA ATPase Inhibitors. The class given is functional. To be noted: 30 µM.
The target in test [2] is T1, Ubiquitin-activating enzyme e1, putative (Leishmania donovani (strain BPK282A1)) (UniProt E9BSI1).
T1 sequence (whole entry): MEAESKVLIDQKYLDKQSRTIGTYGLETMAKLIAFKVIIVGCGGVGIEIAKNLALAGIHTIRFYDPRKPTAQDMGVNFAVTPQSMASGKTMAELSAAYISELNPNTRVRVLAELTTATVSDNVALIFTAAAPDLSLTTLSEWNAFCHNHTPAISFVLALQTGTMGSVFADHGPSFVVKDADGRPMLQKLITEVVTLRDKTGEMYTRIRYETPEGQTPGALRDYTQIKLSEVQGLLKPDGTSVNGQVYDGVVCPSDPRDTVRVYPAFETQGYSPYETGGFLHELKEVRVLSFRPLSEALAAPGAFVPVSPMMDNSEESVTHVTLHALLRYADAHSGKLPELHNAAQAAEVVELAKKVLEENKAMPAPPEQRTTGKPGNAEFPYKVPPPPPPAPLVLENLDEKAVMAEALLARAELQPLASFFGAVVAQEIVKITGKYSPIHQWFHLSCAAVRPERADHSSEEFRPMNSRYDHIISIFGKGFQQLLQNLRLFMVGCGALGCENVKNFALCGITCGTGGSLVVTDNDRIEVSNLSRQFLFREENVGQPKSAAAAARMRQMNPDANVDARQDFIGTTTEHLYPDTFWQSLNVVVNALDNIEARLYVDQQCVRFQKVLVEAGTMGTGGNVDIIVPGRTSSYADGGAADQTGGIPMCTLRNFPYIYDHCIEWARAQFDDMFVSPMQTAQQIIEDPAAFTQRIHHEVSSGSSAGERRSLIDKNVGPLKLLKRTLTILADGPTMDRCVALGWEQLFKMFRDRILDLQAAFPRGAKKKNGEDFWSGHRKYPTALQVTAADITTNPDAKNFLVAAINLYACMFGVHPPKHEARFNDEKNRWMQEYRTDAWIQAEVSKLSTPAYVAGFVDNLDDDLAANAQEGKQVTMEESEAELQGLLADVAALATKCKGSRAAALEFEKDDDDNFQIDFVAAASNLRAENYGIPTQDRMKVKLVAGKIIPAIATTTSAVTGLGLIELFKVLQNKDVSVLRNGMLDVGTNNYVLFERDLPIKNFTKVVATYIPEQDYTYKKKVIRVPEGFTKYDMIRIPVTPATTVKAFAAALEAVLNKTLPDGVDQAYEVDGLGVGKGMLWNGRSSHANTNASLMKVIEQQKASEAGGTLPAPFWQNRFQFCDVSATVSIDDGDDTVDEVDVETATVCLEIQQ
Kind of test: Leishmania donovani Ubiquitin Activating Enzyme (LdE1). To be noted: 30 µM. Type of test: functional.

Test [3] has as its target AMP-activated protein kinase, AMPK (Homo sapiens) (UniProt P54646+O43741+P54619+Q9UGJ0+Q9Y478+Q13131+Q9UGI9). Kind of test: AMP-dependent Kinase enzyme assay. An in vitro enzyme assay that detects ADP turnover that is directly proportional to AMPK activity. This uses naive AMPK that is activated during the assay with MK-8722. Type of test: functional. To be noted: 30 µM.

Test [4] has as its target Sialic acid-binding Ig-like lectin 9 (Homo sapiens) (UniProt Q9Y336). Kind of test: Hs-Siglec9 ALPHAscreen SOP 20170721. To be noted: 10 µM.
For the next test, the system named is Trypanosoma cruzi. Kind of test: Trypanosoma cruzi phosphomannomutase and mannose-1-phosphate guanylyltransferase assay. To be noted: 10 µM. The class given is functional.
Test [5] concerns the target T2, Arginase-2, mitochondrial (Homo sapiens) (UniProt P78540).
T2 sequence (whole entry): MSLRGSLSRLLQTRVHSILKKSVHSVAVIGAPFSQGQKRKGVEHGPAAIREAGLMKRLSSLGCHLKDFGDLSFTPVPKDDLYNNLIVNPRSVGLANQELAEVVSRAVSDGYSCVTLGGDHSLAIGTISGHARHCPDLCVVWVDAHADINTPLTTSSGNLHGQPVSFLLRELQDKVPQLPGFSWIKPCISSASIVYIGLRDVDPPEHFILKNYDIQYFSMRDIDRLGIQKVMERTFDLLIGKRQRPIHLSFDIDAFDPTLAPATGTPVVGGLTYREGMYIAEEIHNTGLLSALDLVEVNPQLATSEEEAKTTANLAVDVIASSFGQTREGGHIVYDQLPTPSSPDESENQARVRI
Kind of test: in vitro enzyme assay to detect the production of urea directly proportional to the activity of Arginase II. Further: in the data most compounds retested in dose-response had high values. As to conditions: 33.3 µM. The class given is functional.

Test [6] has as its target T3, Proteasome subunit beta (Trypanosoma cruzi) (UniProt O96673).
T3 sequence (whole entry): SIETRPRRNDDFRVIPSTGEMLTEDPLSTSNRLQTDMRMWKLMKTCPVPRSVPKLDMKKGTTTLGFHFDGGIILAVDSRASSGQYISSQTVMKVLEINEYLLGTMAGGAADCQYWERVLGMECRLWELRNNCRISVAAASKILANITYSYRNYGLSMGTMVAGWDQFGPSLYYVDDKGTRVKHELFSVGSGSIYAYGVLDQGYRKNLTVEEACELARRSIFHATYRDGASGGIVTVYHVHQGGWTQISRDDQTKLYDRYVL
Kind of test: Trypanosoma cruzi proteasome chymotrypsin-like activity (TcProtChymo) assay. Further: in the data most compounds retested in dose-response had high values. The class given is functional. To be noted: 9.37 µM.

Another test is filed under the species Homo sapiens. Kind of test: To identify inhibition of the IFN signalling (Jak-Stat) pathway via expression of an eGFP reporter gene under the control of an IFN-stimulated response element (ISRE) containing MxA promoter. The class given is functional. As to conditions: 30 µM.
The target of test [7] is T4, Tyrosyl-tRNA synthetase, putative (Trypanosoma cruzi (strain CL Brener)) (UniProt Q4DSP6).
T4 sequence (whole entry): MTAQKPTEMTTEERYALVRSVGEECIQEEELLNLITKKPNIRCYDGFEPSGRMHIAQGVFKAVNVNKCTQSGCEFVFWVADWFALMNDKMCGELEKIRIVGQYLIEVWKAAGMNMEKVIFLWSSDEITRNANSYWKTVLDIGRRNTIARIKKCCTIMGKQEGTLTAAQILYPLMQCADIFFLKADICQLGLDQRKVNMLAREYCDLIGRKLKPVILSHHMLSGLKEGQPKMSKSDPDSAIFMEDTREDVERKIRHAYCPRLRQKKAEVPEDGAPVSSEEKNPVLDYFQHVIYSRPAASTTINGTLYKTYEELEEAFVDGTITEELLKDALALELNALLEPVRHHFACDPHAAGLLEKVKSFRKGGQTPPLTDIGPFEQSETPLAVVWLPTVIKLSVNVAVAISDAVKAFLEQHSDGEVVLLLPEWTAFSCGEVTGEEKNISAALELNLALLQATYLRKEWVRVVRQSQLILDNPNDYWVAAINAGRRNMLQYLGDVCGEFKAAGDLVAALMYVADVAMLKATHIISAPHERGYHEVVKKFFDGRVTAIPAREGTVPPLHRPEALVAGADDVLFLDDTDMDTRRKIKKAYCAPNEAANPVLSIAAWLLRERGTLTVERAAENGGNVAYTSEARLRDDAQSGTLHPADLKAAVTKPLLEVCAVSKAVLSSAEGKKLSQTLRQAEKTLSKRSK
Kind of test: Trypanosoma cruzi tyrosyl tRNA synthetase (TcYRS) _High Tyrosine SOP. Further: in the data most compounds retested in dose-response had high values. The class given is functional. As to conditions: 30 µM.

Test [8] concerns the target T4, Tyrosyl-tRNA synthetase, putative (Trypanosoma cruzi (strain CL Brener)). Kind of test: Trypanosoma cruzi tyrosyl tRNA synthetase (TcYRS) SOP. As to conditions: 30 µM. Type of test: functional.
Test [9] concerns the target Chromo domain-containing protein 1 (Saccharomyces cerevisiae (strain ATCC 204508 / S288c) (Baker's yeast)) (UniProt P32657). Kind of test: ScCHD-1 Enzyme Inhibition Assay. Further: in the data most compounds retested in dose-response had high values. As to conditions: 30 µM. Type of test: functional.

For some of these results: Entries with a potency or affinity are not part of this list.

Chain of Sialic acid-binding Ig-like lectin 9 (Homo sapiens) (Q9Y336 whole entry): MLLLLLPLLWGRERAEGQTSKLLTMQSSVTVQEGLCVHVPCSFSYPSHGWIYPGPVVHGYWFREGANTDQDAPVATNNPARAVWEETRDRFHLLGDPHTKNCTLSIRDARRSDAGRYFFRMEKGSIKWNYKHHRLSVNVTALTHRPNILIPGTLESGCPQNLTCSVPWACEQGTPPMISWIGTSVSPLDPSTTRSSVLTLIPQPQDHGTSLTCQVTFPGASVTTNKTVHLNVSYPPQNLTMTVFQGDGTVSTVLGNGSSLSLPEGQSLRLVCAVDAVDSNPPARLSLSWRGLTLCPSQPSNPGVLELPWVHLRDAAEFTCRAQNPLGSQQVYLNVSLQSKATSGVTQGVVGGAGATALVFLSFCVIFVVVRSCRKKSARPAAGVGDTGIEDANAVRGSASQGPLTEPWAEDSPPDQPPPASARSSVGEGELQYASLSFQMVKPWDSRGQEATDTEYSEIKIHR
Chain of Protein translocase subunit SecA (Escherichia coli (strain K12)) (P10408 whole entry): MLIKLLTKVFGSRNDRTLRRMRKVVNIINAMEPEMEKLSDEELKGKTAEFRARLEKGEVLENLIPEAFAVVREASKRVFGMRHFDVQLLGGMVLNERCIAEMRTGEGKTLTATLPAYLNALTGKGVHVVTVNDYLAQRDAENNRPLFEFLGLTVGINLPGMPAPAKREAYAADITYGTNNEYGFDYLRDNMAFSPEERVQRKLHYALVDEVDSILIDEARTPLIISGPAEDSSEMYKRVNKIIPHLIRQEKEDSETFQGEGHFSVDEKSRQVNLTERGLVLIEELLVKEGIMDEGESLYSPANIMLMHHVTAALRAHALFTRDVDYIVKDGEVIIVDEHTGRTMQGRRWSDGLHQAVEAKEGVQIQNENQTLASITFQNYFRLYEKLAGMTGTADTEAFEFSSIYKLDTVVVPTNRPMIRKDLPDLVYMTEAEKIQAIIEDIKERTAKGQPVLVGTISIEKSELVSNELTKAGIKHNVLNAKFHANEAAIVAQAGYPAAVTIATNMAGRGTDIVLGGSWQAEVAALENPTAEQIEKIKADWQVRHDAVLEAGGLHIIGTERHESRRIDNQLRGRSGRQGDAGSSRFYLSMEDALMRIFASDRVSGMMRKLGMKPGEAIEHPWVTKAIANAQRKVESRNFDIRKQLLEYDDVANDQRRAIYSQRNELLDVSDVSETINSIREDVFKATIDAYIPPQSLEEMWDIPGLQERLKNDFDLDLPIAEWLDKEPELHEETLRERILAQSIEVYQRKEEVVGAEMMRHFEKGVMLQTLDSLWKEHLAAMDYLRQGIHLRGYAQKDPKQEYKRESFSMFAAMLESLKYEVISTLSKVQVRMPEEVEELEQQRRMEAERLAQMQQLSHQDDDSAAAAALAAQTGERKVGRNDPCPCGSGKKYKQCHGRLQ
Chain of Chromo domain-containing protein 1 (Saccharomyces cerevisiae (strain ATCC 204508 / S288c) (Baker's yeast)) (P32657 whole entry, the tested form may be a part): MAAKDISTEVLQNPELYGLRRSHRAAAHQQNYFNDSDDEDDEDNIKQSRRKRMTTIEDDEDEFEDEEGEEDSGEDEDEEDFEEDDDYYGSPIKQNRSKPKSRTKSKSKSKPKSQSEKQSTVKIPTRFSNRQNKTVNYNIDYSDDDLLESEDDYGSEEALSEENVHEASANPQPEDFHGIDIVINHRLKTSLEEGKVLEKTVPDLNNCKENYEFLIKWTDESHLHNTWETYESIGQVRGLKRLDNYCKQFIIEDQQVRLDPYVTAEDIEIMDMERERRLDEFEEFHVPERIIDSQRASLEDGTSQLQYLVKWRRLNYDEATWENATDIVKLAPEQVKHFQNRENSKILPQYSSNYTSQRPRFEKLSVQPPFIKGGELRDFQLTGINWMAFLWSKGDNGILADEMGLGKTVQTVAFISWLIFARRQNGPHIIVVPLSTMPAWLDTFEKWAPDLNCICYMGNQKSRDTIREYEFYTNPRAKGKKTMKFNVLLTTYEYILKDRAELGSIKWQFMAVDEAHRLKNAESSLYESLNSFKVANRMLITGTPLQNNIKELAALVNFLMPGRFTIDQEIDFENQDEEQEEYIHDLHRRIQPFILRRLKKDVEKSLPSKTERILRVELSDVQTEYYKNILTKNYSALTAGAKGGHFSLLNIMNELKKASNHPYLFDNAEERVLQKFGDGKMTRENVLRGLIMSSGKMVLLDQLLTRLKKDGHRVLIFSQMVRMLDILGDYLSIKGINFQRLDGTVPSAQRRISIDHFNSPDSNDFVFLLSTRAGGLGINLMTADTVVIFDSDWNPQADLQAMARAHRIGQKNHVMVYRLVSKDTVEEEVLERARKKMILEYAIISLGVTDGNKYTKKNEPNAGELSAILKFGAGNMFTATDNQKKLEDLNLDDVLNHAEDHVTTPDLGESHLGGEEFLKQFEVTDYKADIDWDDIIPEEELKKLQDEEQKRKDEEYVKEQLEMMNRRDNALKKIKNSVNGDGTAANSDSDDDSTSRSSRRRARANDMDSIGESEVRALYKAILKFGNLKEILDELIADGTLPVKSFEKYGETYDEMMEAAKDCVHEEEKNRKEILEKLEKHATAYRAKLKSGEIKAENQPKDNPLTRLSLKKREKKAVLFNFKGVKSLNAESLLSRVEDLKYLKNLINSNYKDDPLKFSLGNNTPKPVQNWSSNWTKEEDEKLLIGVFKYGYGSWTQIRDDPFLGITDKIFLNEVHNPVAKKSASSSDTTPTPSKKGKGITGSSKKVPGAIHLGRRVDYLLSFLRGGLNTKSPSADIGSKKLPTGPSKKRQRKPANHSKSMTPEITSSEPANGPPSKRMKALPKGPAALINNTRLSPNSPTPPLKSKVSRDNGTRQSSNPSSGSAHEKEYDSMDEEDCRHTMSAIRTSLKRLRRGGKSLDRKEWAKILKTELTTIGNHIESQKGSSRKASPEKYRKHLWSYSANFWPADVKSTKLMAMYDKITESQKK

Regarding `Cc1nc(CSCCC(=O)NCc2cccnc2N(C)C)cs1`, the Percent Effect in test [1] is -0.871%; in test [2], 20.2%; in test [3], -1.17%; in test [4] it was -7.06%; in the test with Trypanosoma cruzi, 5.38%; in test [5] it was 4.56%. For the same molecule, the Percent Effect is 7.45% in [6]; 5.3% in the test filed under Homo sapiens; 6.4% in [7]; 24.1% in test [8]; -7.54% in test [9].

Take `Cn1nccc1C1CCN(Cc2csc(-c3ncccn3)n2)CC1`: the Percent Effect is -3.65% in test [1]; 24.3% in test [2]; -7.27% in test [3]; 6.8% in test [4]; 6.96% in the test with Trypanosoma cruzi; -0.554% in test [5]. Also, the Percent Effect in [6] was 8.08%; in the test listed under Homo sapiens, 13.2%; in [7] it was 11.9%; in test [8], 28.1%; in test [9], -7.46%.

For `O=C(c1cnccn1)N1CCOCC2(CCN(C3CCOCC3)C2)C1` (stereo unspecified), the Percent Effect in test [1] was -3.59%; in test [2], 25.3%; in test [3], -6.88%; in test [4], -0.346%; with Trypanosoma cruzi, 3.54%; in [5], -0.528%. Besides, the Percent Effect is 19.4% in test [6]; -1.42% in the test filed under Homo sapiens; 8.47% in test [7]; 15.4% in [8]; -9.96% in test [9].

Take `Cc1noc(Cl)c1CCC(=O)N1CCN(c2ncccn2)CC1`: the Percent Effect in test [1] is -1.95%; in test [2], 10.5%; in test [3], -1.41%; in test [4] it was -4.66%; with Trypanosoma cruzi, -11.1%; in test [5], 5.75%. For the same molecule, the Percent Effect in [6] is 7.02%; in the test filed under Homo sapiens, 21.6%; in [7] it was 5.42%; in test [8], 13.6%; in test [9], 1.74%.

For `COc1ccc(Cc2nnc(SC)o2)cc1OC`, the Percent Effect was -4.8% in test [1]; 0% in test [2]; -3.66% in test [3]; 1.57% in test [4]; 6.72% in the test with Trypanosoma cruzi; -1.56% in [5]. In addition, the Percent Effect was 8.72% in [6]; -12.7% in the test filed under Homo sapiens; 3.83% in test [7]; 11.1% in test [8]; -3.69% in test [9].

On to `C[C@@H]1CN(C(=O)c2ccc(C#N)nc2)CC[C@@]1(O)C1CCOCC1`, for which the Percent Effect in test [1] was -2.31%; in test [2], 5.41%; in test [3], -1.11%; in test [4] it was 17.6%; in the test with Trypanosoma cruzi it was 6.18%; in test [5], 10.5%. For the same molecule, the Percent Effect is 3.45% in [6]; 14.3% in the test listed under Homo sapiens; 5.82% in [7]; 9.76% in test [8]; -1.75% in [9].

In the case of `Cc1nc(C2CCCN(C(=O)CCCn3cccn3)C2)no1` (stereo unspecified), the Percent Effect is -4.66% in [1]; 23.4% in test [2]; -2.84% in test [3]; 4.64% in test [4]; 4.49% in the test with Trypanosoma cruzi; -0.356% in [5]. Moreover, the Percent Effect in [6] is 5.57%; in the test filed under Homo sapiens, 11%; in test [7] it was 6.8%; in test [8], 24.4%; in [9], -8.73%.

`NC(=O)c1csc(C(=O)N2CCCCC2Cn2cccn2)c1` (stereo unspecified): the Percent Effect in test [1] was -5.35%; in test [2], 13.5%; in test [3], 1.44%; in test [4], 6.12%; with Trypanosoma cruzi, -0.279%; in test [5], -3.88%. Moreover, the Percent Effect in test [6] stood at 0.539%; in the test listed under Homo sapiens it was 16.2%; in test [7], 5.94%; in [8], 13.4%; in test [9] it was 1.19%.

In the case of `CCn1cnnc1CNC(=O)N1CCN(c2cccc(OC)c2)CC1`, the Percent Effect in [1] is -4.11%; in test [2], 20.8%; in test [3], -7.68%; in test [4], 2.16%; in the test on Trypanosoma cruzi it was -3.75%; in test [5], -0.356%. The Percent Effect in test [6] was 12.3%; in the test listed under Homo sapiens it was 25.9%; in [7], 12.6%; in test [8], 14.6%; in test [9] it was -9.3%.

With `CCc1ncncc1C(=O)N1CCOC(c2nc(C)n[nH]2)C1` (stereo unspecified), the Percent Effect was -9.48% in test [1]; -1.27% in [2]; 7.38% in test [3]; 5.45% in test [4]; -2.56% with Trypanosoma cruzi; 2.8% in [5]. The Percent Effect in test [6] came out at 5.32%; in the test listed under Homo sapiens, 1.37%; in [7] it was 1.04%; in test [8] it was 10.1%; in test [9], 1.96%.

On to `CN(Cc1nnc(C2CC2)n1C)C1CCN(Cc2ccc(F)cc2)C1` (stereo unspecified), for which the Percent Effect in test [1] was -0.349%; in [2] it was 18.9%; in [3], -8.58%; in test [4] it was 2.26%; in the test on Trypanosoma cruzi, 0.283%; in test [5], -8.02%. Also, the Percent Effect in [6] is 13%; in the test filed under Homo sapiens it was 5.85%; in test [7], -1.48%; in [8] it was 18.5%; in [9] it was -10.5%.
